Inconclusive results are not listed. Active and inactive are the calls of the source. The calls were made as follows: active = hit-call score of the fitted dose curve at least 0.9, where 1 is the maximum; inconclusive = response in the unintended direction; inactive = score below 0.9.
molecular target: Retinoic acid receptor RXR-alpha (Homo sapiens) (UniProt P19793); assay: ATG_RXRa_TRANS: Attagene TRANS-FACTORIAL HepG2 Assay for human Retinoid X Receptor alpha (RXRa) (AID 2283012)
In short: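 Chimeric NR-GAL4 trans-activation in HepG2, 24 h treatment; reporter transcripts quantified by fluorescence on capillary electrophoresis, analysed for upward change from DMSO.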

Retinoic acid receptor RXR-alpha (Homo sapiens), sequence (P19793 whole entry, looked up, the tested form may be a part): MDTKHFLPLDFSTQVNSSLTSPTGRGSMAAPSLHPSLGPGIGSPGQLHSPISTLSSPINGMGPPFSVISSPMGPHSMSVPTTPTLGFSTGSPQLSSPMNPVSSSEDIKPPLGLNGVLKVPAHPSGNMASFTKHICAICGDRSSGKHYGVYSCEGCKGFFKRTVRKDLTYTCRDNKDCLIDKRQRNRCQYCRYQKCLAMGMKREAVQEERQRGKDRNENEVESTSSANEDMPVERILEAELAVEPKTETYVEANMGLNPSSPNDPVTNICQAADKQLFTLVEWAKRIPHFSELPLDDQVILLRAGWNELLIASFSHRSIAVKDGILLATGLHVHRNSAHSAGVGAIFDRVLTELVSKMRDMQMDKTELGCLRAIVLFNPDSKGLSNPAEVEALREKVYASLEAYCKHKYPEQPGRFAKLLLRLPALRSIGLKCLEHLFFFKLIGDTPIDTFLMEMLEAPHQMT

| Compound | outcome |
| --- | --- |
| O=C(OCc1ccccc1)c1ccc(O)cc1 | inactive |
| CC(=O)OC(C)c1ccccc1 (configuration not stated) | inactive |
| Nc1ncnc2nc[nH]c12 | inactive |
| CC(C)(C)N | inactive |
| COCC(=O)O | inactive |
| C=C1C[C@H]2[C@@H]3C=C(C)C4=CC(=O)CC[C@]4(C)[C@H]3CC[C@]2(C)[C@@]1(OC(C)=O)C(C)=O | inactive |
| Cn1ccnc1 | inactive |
| CCCCCC(=O)OCC | inactive |
| CCCc1ccc(O)c(OC)c1 | inactive |
| CCCC(CC)c1ccccc1 (configuration not stated) | inactive |
| CC1(C)[C@@H]2CC[C@@]1(C)C(=O)C2 | inactive |
| CN1CCN(C)CC1 | inactive |
| Cc1c(Cl)cccc1Cl | inactive |
| O=C(O[C@@H]1Cc2c(O)cc(O)cc2O[C@@H]1c1cc(O)c(O)c(O)c1)c1cc(O)c(O)c(O)c1 | inactive |
| CCCCOCC(C)O (configuration not stated) | inactive |
| O=C(C=Cc1ccccc1)OCCc1ccccc1 | inactive |

molecular target: human Retinoid X Receptor beta (RXRb), RXRB (gene 6257) (UniProt P28702); assay: ATG_RXRb_TRANS: Attagene TRANS-FACTORIAL HepG2 Assay for human Retinoid X Receptor beta (RXRb) (AID 2283013)
In short: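 After a 24 h incubation with test chemical, transfected HepG2 cells carrying NR-Gal4 fusions and GAL4-UAS reporter transcription units yield RNA whose reporter cDNA is FAM-labelled, HpaI-cut and sized by capillary electrophoresis; increases over DMSO are scored.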

human Retinoid X Receptor beta (RXRb), RXRB (gene 6257), sequence (P28702 whole entry, looked up, the tested form may be a part): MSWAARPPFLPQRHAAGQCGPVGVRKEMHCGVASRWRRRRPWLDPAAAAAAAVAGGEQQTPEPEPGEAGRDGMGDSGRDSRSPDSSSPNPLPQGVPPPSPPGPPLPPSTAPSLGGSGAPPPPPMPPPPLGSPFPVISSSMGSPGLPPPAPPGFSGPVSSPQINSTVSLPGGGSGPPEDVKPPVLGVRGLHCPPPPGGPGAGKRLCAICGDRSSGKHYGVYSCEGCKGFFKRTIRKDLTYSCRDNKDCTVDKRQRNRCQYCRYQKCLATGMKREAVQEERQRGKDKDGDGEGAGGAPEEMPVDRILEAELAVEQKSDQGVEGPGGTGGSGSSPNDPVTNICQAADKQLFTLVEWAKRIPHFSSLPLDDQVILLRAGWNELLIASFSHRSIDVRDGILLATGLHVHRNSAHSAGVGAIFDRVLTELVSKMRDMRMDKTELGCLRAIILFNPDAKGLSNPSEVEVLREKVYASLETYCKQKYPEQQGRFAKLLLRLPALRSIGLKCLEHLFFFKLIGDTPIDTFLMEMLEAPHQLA

| Compound | AC50 | outcome |
| --- | --- | --- |
| CC(=O)/C=C/C1C(C)=CCCC1(C)C (configuration not stated) | 31.3 µM (active) |  |
| O=C(OCc1ccccc1)c1ccc(O)cc1 |  | inactive |
| O=C(Oc1ccccc1)c1ccccc1O |  | inactive |
| CC1=CCC(C(C)C)C=C1 (configuration not stated) |  | inactive |
| CC(C)CCOCc1ccccc1 |  | inactive |
| O=C(O)CCC(=O)O |  | inactive |
| CC(C)(C)N |  | inactive |
| Cn1ccnc1 |  | inactive |
| C[Si](C)(C)N[Si](C)(C)C |  | inactive |
| CC(=O)CC(=O)Nc1ccccc1C |  | inactive |
| CCCCCC(=O)OCC |  | inactive |
| CCCc1ccc(O)c(OC)c1 |  | inactive |
| CCCC(CC)c1ccccc1 (configuration not stated) | 66.4 µM (active) |  |
| O=C(O[C@@H]1Cc2c(O)cc(O)cc2O[C@@H]1c1cc(O)c(O)c(O)c1)c1cc(O)c(O)c(O)c1 |  | inactive |
| CCCCOCC(C)O (configuration not stated) |  | inactive |
| C=CC(C)(CCC=C(C)C)OC(=O)C=Cc1ccccc1 (configuration not stated) |  | inactive |
| CCCCCCO |  | inactive |
| CC(C)(c1ccccc1)c1ccc(Nc2ccc(C(C)(C)c3ccccc3)cc2)cc1 |  | inactive |
| O=C(C=Cc1ccccc1)OCCc1ccccc1 |  | inactive |
| CCOc1ccc(NC(N)=O)cc1 |  | inactive |
| CCc1cccc(CC)c1 |  | inactive |

molecular target: human Thyroid Receptor alpha (THRa1), THRA (gene 7067) (UniProt P10827); assay: ATG_THRa1_TRANS: Attagene TRANS-FACTORIAL HepG2 Assay for human Thyroid Receptor alpha (THRa1) (AID 2283014)
In short: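 Transcripts from GAL4-UAS-driven reporters, measured after 24 h compound exposure by RT-PCR plus capillary electrophoresis of 6-FAM-labeled fragments, were fitted for gain of signal relative to DMSO. Cells: transiently transfected HepG2 expressing NR-Gal4 chimeras.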

human Thyroid Receptor alpha (THRa1), THRA (gene 7067), sequence (P10827 whole entry, looked up, the tested form may be a part): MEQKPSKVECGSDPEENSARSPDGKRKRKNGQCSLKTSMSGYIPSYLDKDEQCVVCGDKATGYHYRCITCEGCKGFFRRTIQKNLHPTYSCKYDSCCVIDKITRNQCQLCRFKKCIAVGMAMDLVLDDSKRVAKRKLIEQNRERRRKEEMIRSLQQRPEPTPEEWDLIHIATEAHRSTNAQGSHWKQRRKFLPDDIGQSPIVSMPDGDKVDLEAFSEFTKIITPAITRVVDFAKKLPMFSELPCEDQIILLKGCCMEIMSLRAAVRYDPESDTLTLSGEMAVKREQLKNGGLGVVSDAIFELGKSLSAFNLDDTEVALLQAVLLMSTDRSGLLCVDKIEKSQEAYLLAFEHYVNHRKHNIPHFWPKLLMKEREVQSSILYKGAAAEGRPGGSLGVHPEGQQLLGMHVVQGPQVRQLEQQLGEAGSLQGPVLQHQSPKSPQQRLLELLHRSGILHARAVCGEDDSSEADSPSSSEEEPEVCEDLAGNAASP

| Compound | outcome |
| --- | --- |
| CC(=O)/C=C/C1C(C)=CCCC1(C)C (configuration not stated) | inactive |
| O=C(Oc1ccccc1)c1ccccc1O | inactive |
| CC(=O)OC(C)c1ccccc1 (configuration not stated) | inactive |
| Nc1ncnc2nc[nH]c12 | inactive |
| CCCCNS(=O)(=O)c1ccccc1 | inactive |
| COCC(=O)O | inactive |
| Cn1ccnc1 | inactive |
| C[Si](C)(C)N[Si](C)(C)C | inactive |
| CCCC(CC)c1ccccc1 (configuration not stated) | inactive |
| CC1(C)[C@@H]2CC[C@@]1(C)C(=O)C2 | inactive |
| CN1CCN(C)CC1 | inactive |
| Cc1c(Cl)cccc1Cl | inactive |
| O=C(O[C@@H]1Cc2c(O)cc(O)cc2O[C@@H]1c1cc(O)c(O)c(O)c1)c1cc(O)c(O)c(O)c1 | inactive |
| CCCCOCC(C)O (configuration not stated) | inactive |
| CCN1CCCC1=O | inactive |
| C=CC(C)(CCC=C(C)C)OC(=O)C=Cc1ccccc1 (configuration not stated) | inactive |
| CCCCCCCC(=O)OCC(COC(=O)CCCCCCC)OC(=O)CCCCCCC | inactive |
| O=C(C=Cc1ccccc1)OCCc1ccccc1 | inactive |
| CCOc1ccc(NC(N)=O)cc1 | inactive |
| CCCCCOC(=O)CCCCC | inactive |
